The record followed here is PubChem BioAssay (Tox21).

Values without a mark were called inactive. The source made the active and inactive calls. Calls come from the whole dose curve; as a rule, active = well fitted activation curve with a large enough effect in the repeat runs; inconclusive = weak or mixed curves; inactive = flat fitted curve, though single readings scatter.
% is set by controls: 0 for no effect and ±100 for the full control effect.

A short description of the test: Caspase-3/7 induction in CHO-K1 cells by small molecules, qHTS assay (AID 1346980). Note: nearly all actives have a fitted effect of over 15% in size. The following applies: CHO-K1 caspase-3/7 induction, Caspase-Glo luminescence, 17 h; series mostly up to 92.4 µM. In outline:
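Wild-type CHO-K1 cells exposed to compounds for 17hr at 37 C, 5% CO2. Caspase-3/7 activity then measured by Caspase-Glo 3/7 luminescence after 30min at room temperature.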
On to `O=NN(CCCl)C(=O)NCCCl`, for which the call was inactive. The same measure, in the same setting: the entry for `O=C(O)CCS` is “inactive”. Still for that read-out and setting: the entry for `CSSc1ccoc1C` is “inactive”; for `O=C1OC[C@H](Cc2cccc(O)c2)[C@H]1Cc1cccc(O)c1` it is “inactive”; for `Nc1ccn([C@H]2CS[C@@H](CO)O2)c(=O)n1` it is “inactive”. Still for that read-out and setting: the entry for `FC(F)(F)C(F)(F)C(F)(F)C(F)(F)CCI` is “inactive”; for `CCCCCCCCCCCCCCCC(=O)OCC` it is “inactive”; for `Nc1ccc(N=Nc2ccc(N)cc2)cc1` it is “inactive”.

Take `CC1C(C)(C)C2=C(C(=O)CCC2)C1(C)C` (centres undefined): the result was inactive. On to `COC(=O)c1sccc1S(N)(=O)=O`, for which the compound was called inactive. As for `CCCCCCOC(=O)CCCCC`, the compound was classed as inactive. Still for that read-out and setting: the result for `O=c1[nH][nH]c(=O)c2cc([N+](=O)[O-])ccc12` reads “inactive”; that for `CCC(=O)OCc1ccc(OC)cc1`, “inactive”. Still for that read-out and setting: the entry for `CNC1CCCN(c2c(F)cc3c(=O)c(C(=O)O)cn(C4CC4)c3c2OC)C1` (centres undefined) is “inactive”; for `Nc1ccc(S(=O)(=O)NCc2ccccc2)cc1` it is “inactive”.

For the compound `CC(=O)N[C@@H](Cc1ccc(O)cc1)C(=O)O`, the compound was called inactive. Same read-out and setting: the entry for `CC(C)(C)NCC(O)COc1cccc2c1C[C@H](O)[C@H](O)C2` (some centres undefined) is “inactive”.

For the compound `CCC(Cl)CC(Cl)C(Cl)C(Cl)C(Cl)C(C)Cl` (centres undefined), the caspase-3/7 activation was -6.38% [at 19 µM].

As to `CC(C)c1ccc(C#N)cc1`, the result was inactive. Regarding `CC1=CC[C@@]23C[C@@H]1C(C)(C)[C@@H]2CC[C@H]3C`, the call was inactive.

On to `Cc1cccc2sc(N)nc12`, for which the outcome was inactive. As to `CCN(CC)CC(=O)Nc1c(C)cccc1C(=O)OC`, the outcome was inactive. Same read-out and setting: the result for `CN=C(N)NC(=O)Nc1c(C)cccc1C` reads “inactive”. Turning to `CCCCCCCCCCCCCCN(C)C`, the caspase-3/7 activation is -1.58% [at 19 µM].

Take `C=CC(=O)NC(C)C`: the outcome was inactive. The same measure, in the same setting: the entry for `O=C(O)c1cccc(C[C@@H]2COc3ccc(OCc4nc5cc(F)ccc5s4)cc3[C@@H]2O)c1` is “inactive”. Still for that read-out and setting: the result for `O=C(O)CO` reads “inactive”; that for `CCCCC[C@H](O)/C=C/[C@H]1[C@H](O)CC(=O)[C@@H]1C/C=C\CCCC(=O)O`, “inactive”. With `Cc1ccc(N(CC2=NCCN2)c2cccc(O)c2)cc1`, the compound was called inactive. As to `CC(C)C(=O)OCCOc1ccccc1`, the result was inactive. Turning to `O=C1CC[C@@H](C(=O)O)N1`, the call was inactive. Still for that read-out and setting: the entry for `CCCCOCCOC(=O)c1cccnc1` is “inactive”; for `COC(=O)CC(C(C)=O)C(=O)OC` (centres undefined) it is “inactive”; for `CC(C)(O)c1coc(S(=O)(=O)NC(=O)Nc2c3c(cc4c2CCC4)CCC3)c1` it is “inactive”.

With `COC(CC(C)CCCC(C)(C)O)OC` (centres undefined), the compound was called inactive. Still for that read-out and setting: the result for `C[C@H](CS)C(=O)N1CCC[C@H]1C(=O)O` reads “inactive”; that for `CC(=O)Oc1cccc(O)c1`, “inactive”.

`CSCC[C@H](NC(=O)[C@H](Cc1c[nH]c2ccccc12)NC(=O)CCNC(=O)OC(C)(C)C)C(=O)N[C@@H](CC(=O)O)C(=O)N[C@@H](Cc1ccccc1)C(N)=O`: the compound was classed as inactive. Same read-out and setting: the entry for `Cc1cccc(C)c1NC(=O)c1cc(S(N)(=O)=O)c(Cl)cc1O` is “inactive”.
